Screening results as filed in PubChem.
p53 reactivator – re-activators of mutant p53. H1299 p53-A138V BP100-luciferase reporter, luminescence, 24 h. Potency, µM (titrated, usually from 92.2 µM), hits mostly activators. 0.063% of 320,000 active; note: nearly all actives have a fitted effect of over 45% in size
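H1299 (p53-null), stable ts p53-A138V + BP100-Luc; 1000 cells/well, Opti-MEM/10% FBS; cpd 4 pt, 1:5; 24 h, 37 deg C, 5% CO2; detection reagent 10 min RT; luminescence.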
IL2 activator – IL-2 activation; IL-2 activation reporter assay, cell-based qHTS; stimulated with anti-CD3/CD4/CD28 beads; in transgenic mouse T cells; activation, % (series mostly up to about 46 µM); 0.065% of 360,000 active; in the data active = activation above about 50%; inconclusive = mostly about 30% to 49%
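Unstimulated transgenic mouse T cells; 60-min compound exposure; bead-based TCR/CD4/CD28 stimulation; 18 h culture, 37 degrees C; dual fluorescence (EGFP, DsRed) plate cytometry.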
BRCA1 expr act – activators of BRCA1 expression. MCF7-BRCA1-FFLuc reporter, luminescence, 48 h; response scale: scaled: vehicle 0%, 10 µM genistein 100%. Potency, µM (titrated, usually from 46.1 µM), most hits filed as activators. 1.1% of 380,000 active. AID 624202; note: nearly all actives have a fitted effect of over 80% in size
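MCF7 cells carrying a BRCA1-firefly luciferase reporter (2000 cells/well, phenol-red free MEM) were attached for 2 h at 37 °C, then given compounds for 48 h. Luminescence was read 15 min after luciferase reagent; activity normalized to genistein (10 microM) and DMSO.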
uPA surface inh – cell surface uPA generation inhibition; cell surface uPA generation assay, qHTS; 0.31% of 330,000 active; Potency, µM (titrated, usually from 38.3 µM), usual class: inhibitors; active = well fitted inhibition curve with a large enough effect; inconclusive = small, poorly fitted or top-dose-only effect; inactive = no such curve, though single readings can be large or run the other way; tested in mouse RAW 264.7 cells; note: nearly all actives have a fitted effect of over 55% in size
TCR activator – T cell receptor activation; primary human leukocytes, anti-CD3, IL-2 HTRF, 48 h; Potency, µM (titrated, usually from 9.22 µM), most hits filed as activators; 330,000 tested, under 10 active
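Compounds are tested in HTS on primary human leukocytes co-incubated with a-CD3 beads for 48 hr. IL-2 output is measured by time-resolved FRET.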
Large screens that a line does not name were inactive. Most compounds without a hit are left out; they make up all but 1.4% or so of the library. Unless noted, calls come from the whole dose curve; as a rule, active = well fitted curve in the direction sought with a large enough effect; inconclusive = small, poorly fitted or top-dose-only effect, or another doubt; inactive = no such curve, though single readings can be large; an effect the other way counts as inactive or inconclusive.

CCOC(=O)c1ccc(CNc2ncnc3nc[nH]c23)cc1	none (no result: p53 reactivator, IL2 activator, uPA surface inh, TCR activator)
COc1ccc2sc(NC(=O)CC(C)C)nc2c1	BRCA1 expr act 5.62µM
O=C(N/N=C/c1ccc(F)cc1)c1ccc(Br)cc1	none (no result: uPA surface inh)
COc1ccccc1CNC(=O)Cc1ccc(OC)c(OC)c1	none
O=C(Nc1ccc2c(c1)OCCO2)C(=O)c1c[nH]c2ccccc12	none
c1coc(-c2nc3cc4ccccc4cc3nc2-c2ccco2)c1	none (no result: p53 reactivator, IL2 activator, uPA surface inh, TCR activator)
COc1ccccc1N1CCN(Cc2cc(Br)c(O)c3ncccc23)CC1	uPA surface inh 2.8µM
COc1ccc(-c2cc(C(=O)NN)[nH]n2)cc1OC	uPA surface inh 10µM
CC[n+]1c(/C=C/C=C/N(C(C)=O)c2ccccc2)sc2cc(OC)ccc21	IL2 activator 54.5
O=C1C(Cl)=C(NCC2CCCO2)C(=O)N1CCc1ccccc1 (centres undefined)	p53 reactivator inconclusive, BRCA1 expr act 7.9µM (no result: uPA surface inh)
CCc1nc2c(OCc3cccc(Cl)c3)cccn2c1N(C)C(=O)C(C)C	none (no result: p53 reactivator, uPA surface inh, TCR activator)
Clc1ccc(CCNc2nc3ccccc3c3nc(-c4ccccc4)nn23)cc1	none (no result: p53 reactivator, IL2 activator, uPA surface inh, TCR activator)
Cn1/c(=N\NC(=O)c2ccccc2Cl)sc2ccccc21	p53 reactivator inconclusive, BRCA1 expr act 11µM
Cc1ccc(-n2c(=O)c3c(c4cc(C)ccc4n3C)n(CC(=O)Nc3ccc(F)cc3)c2=O)cc1	none (no result: p53 reactivator, IL2 activator, uPA surface inh, TCR activator)
COc1cc2c(c(O)c1OC)-c1c(cc(OC)c(OC)c1OC)C[C@@H](C)[C@@H](C)C2	none
CCn1ccc2c(OCC(=O)Nc3ccc(C)c(Cl)c3)cccc2c1=O	none (no result: p53 reactivator, IL2 activator, uPA surface inh, TCR activator)
CCc1ccccc1NC(=O)CN1CCN(CC(=O)Nc2ccc3c(c2)OC2(CCCCC2)O3)CC1	none (no result: p53 reactivator)
c1ccc(CNn2nnc3ccccc32)cc1	BRCA1 expr act 5.01µM (no result: p53 reactivator, uPA surface inh, TCR activator)
Cc1ccc(C(C)C)c(OCC(=O)NCC2(N(C)C)CCCCC2)c1	none (no result: p53 reactivator, IL2 activator, uPA surface inh, TCR activator)
CSCCNC(=O)c1ccc(C(C)(C)C)cc1	BRCA1 expr act 7.1µM
O=C(CSCc1ccccc1F)NCc1ccccc1	BRCA1 expr act 7.08µM
CCCCOc1ncnc2c1[nH]c1ccc(C)cc12	BRCA1 expr act inconclusive
COc1ccc(N2C(=O)c3ccccc3NC2c2ccc(OC)c(COc3ccccn3)c2)cc1 (centres undefined)	p53 reactivator inconclusive, BRCA1 expr act 6.31µM
N/C(=N\OC(=O)COc1ccc2ccccc2c1Br)c1ccccn1	BRCA1 expr act 10µM
COc1cccc(CNC(=O)CN2C(=O)N(c3c(C)cccc3C)S(=O)(=O)c3ccccc32)c1OC	none (no result: p53 reactivator, IL2 activator, uPA surface inh, TCR activator)
COc1ccc(N/C=C2\C(=O)CCc3c2oc2cc(Cl)c(O)c(Cl)c32)cc1	IL2 activator 268
CCOc1cc(C(=O)OCc2cc(=O)n3nc(C4CC4)sc3n2)cc(OCC)c1OCC	none (no result: p53 reactivator, IL2 activator, uPA surface inh, TCR activator)
COc1cc2[nH]c(=O)n(CCCC(=O)NCc3ccc(Cl)cc3)c(=O)c2cc1OC	none (no result: p53 reactivator, IL2 activator, uPA surface inh, TCR activator)
COc1ccccc1C1NC(c2ccc3c(c2)OCO3)=CC(c2ccccc2O)N1 (centres undefined)	none (no result: p53 reactivator, IL2 activator, uPA surface inh, TCR activator)
CN(C)C(=O)CSc1nnc(C23CC4CC(CC(C4)C2)C3)o1	p53 reactivator inconclusive, BRCA1 expr act 10µM (no result: TCR activator)
Cc1ccc(NC(=O)CSc2ncccn2)c([N+](=O)[O-])c1	p53 reactivator inconclusive, BRCA1 expr act 11.2µM
O=C1C=CC(=O)N1Cc1ccccc1	uPA surface inh 7.94µM (no result: p53 reactivator)
Cc1ccnc(NC(=O)Nc2cccc(F)c2)n1	BRCA1 expr act 1µM
Cn1c(COc2ccccc2Br)nc2ccccc21	BRCA1 expr act 6.3µM, uPA surface inh inconclusive
NS(=O)(=O)c1cccc(NC(=O)CCSc2ccccc2Cl)c1	p53 reactivator inconclusive, BRCA1 expr act 10µM
COc1cccc(N2C(=O)CSC23C(=O)N(CC(=O)Nc2cccc(Cl)c2)c2ccccc23)c1 (centres undefined)	none (no result: p53 reactivator, IL2 activator, uPA surface inh, TCR activator)
Nc1c(C(=O)N2CCCCC2)sc2nc3c(cc12)CCCC3	p53 reactivator inconclusive, BRCA1 expr act 5.62µM
Oc1oc(-c2ccccc2)nc1C=Nc1ccccc1	none
